Shown are actives, neighbours in structure and some others; about 5.7% of the full set was active somewhere.
Gal4-VP16 FLuc: VP16 counterscreen qHTS for inhibitors of ROR gamma transcriptional activity. AID 2546, 2010. actives 3.5% (n = 310,000). Drosophila S2 Gal4-VP16 UAS-luciferase, luminescence, 20 h. Potency, µM (top dose mostly 53.6 µM), usual class: inhibitors;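 also: Gal4-VP16 expression switched on by copper sulfate through the metallothionein promoter; nearly all actives have a fitted effect of over 50% in size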
RORg inh: qHTS for inhibitors of ROR gamma transcriptional activity; actives 5.4% (n = 310,000); AID 2551, 2010; Drosophila S2 Gal4-RORgamma UAS-luciferase reporter, 20 h; Potency, µM (highest dose often 53.6 µM), actives largely listed as inhibitors; also: nearly all actives have a fitted effect of over 60% in size
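A Gal4/UAS one-hybrid system in insect cells: metallothionein-promoter Gal4–ROR gamma fusion plus Photinus luciferase reporter. Copper sulfate 700 uM final, 20 hr ambient incubation, luminescent detection after 10 min with reagent.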
B2AR arrestin: qHTS assay of beta-arrestin-biased ligands of beta2-adrenergic receptor. Beta-2 adrenergic receptor (Homo sapiens), P07550. beta-arrestin recruitment to beta2AR, cell-based reporter. Potency, µM (highest dose often 46.1 µM), hits mostly activators. actives 0.02% (n = 330,000). AID 492947, 2010; also: nearly all actives have a fitted effect of over 65% in size
Target sequence (P07550 whole entry, looked up): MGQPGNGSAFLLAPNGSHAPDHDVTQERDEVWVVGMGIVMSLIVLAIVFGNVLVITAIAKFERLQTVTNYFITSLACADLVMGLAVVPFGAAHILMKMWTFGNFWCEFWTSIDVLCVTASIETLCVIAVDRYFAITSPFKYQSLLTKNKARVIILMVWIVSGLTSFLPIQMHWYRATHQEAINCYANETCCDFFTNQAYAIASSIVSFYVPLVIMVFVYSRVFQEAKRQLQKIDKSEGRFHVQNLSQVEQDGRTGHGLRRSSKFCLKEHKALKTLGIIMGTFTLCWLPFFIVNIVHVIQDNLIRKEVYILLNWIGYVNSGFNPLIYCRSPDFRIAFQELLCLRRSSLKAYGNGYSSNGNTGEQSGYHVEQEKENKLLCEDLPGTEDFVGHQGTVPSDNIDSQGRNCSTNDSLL
NPSR antagonist: qHTS Assay for Antagonists of the Neuropeptide S Receptor: cAMP Signal Transduction; CHO-NPSR cells, cAMP TR-FRET, antagonist mode; Potency, µM (series often up to 38.3 µM), usual class: inhibitors; AID 1461, 2008; Q6W5P4; actives 1% (n = 220,000); also: nearly all actives have a fitted effect of over 50% in size
Each line names hits and unclear results; the compound was inactive in the other large screens. Calls follow the shape of the dose curve; as a rule, active = well fitted curve in the direction sought with a large enough effect; inconclusive = small, poorly fitted or top-dose-only effect, or another doubt; inactive = no such curve, though single readings can be large; an effect the other way counts as inactive or inconclusive.

O=C(N/N=C/c1ccccn1)c1ccc(NC(=O)c2cccc([N+](=O)[O-])c2)cc1	none
O=C(NC1CC1)c1sc2ccccc2c1Cl	none (no result: NPSR antagonist)
Cc1cc(C)n(-c2cccc3cccnc23)n1	none
COc1cccc(/C=N/NC(=O)CNC(=O)/C=C\c2ccccc2)c1O	Gal4-VP16 FLuc 3.16µM, RORg inh 2.51µM (no result: NPSR antagonist)
Cc1nc(NCCc2ccc(S(N)(=O)=O)cc2)c2c(C)c(C)sc2n1	Gal4-VP16 FLuc 10µM, RORg inh 10µM
Cc1onc(-c2ccccc2Cl)c1C(=O)Nc1nnc(Cc2ccc(Cl)cc2)s1	Gal4-VP16 FLuc inconclusive, RORg inh 11µM
Cc1nc(C(=O)NNC(=O)c2ccc(Cl)cc2)c(C(F)(F)F)o1	Gal4-VP16 FLuc inconclusive, RORg inh 11.2µM
O=C(Nc1ccc(NC(=O)C2CC2)nc1)c1ccccn1	Gal4-VP16 FLuc 7.1µM
Cc1ccccc1NC(=S)Nc1cccc2cnccc12	RORg inh 10µM
Cc1cc2ccccc2n1CCNC(=O)c1cccs1	Gal4-VP16 FLuc 14µM, RORg inh 13µM
CCOCCCNC(=O)c1ccc(Cn2c(=S)[nH]c3c([nH]c4ccc(OC)cc43)c2=O)cc1	none
O=C(C[C@@H]1C/C=C\CCCC(=O)OC[C@@H]2CCCN2C1=O)N[C@@H](CO)Cc1ccccc1	none (no result: Gal4-VP16 FLuc, RORg inh, NPSR antagonist)
Cc1cc(OCc2nnc(SCC(=O)O)n2-c2ccccc2)ccc1Cl	none (no result: NPSR antagonist)
CCN(c1ccccc1)S(=O)(=O)c1nnc(NC(=O)c2ccccc2OC)s1	none (no result: NPSR antagonist)
N#Cc1c(NCc2ccccc2)ccnc1NCc1cccnc1	Gal4-VP16 FLuc 10µM, RORg inh inconclusive
CS(=O)(=O)N(CC(=O)N1CCCC1)Cc1ccc(Cl)cc1	none
CCCOc1ccc(C(=O)NNC(=S)NC(=O)c2cc(-c3ccc(Cl)cc3)nc3ccccc23)cc1	Gal4-VP16 FLuc inconclusive, RORg inh 0.11µM
COc1ccc(CN(C)C(=S)Nc2ccc(Cl)cc2)cc1	Gal4-VP16 FLuc inconclusive, RORg inh 10µM
CCN(c1ccccc1)S(=O)(=O)c1ccc(C(=O)Nc2ncccc2O)cc1	Gal4-VP16 FLuc inconclusive, RORg inh 20µM (no result: NPSR antagonist)
CN1CCN(C(c2cccnc2)c2ccc3cccnc3c2O)CC1 (stereo unspecified)	B2AR arrestin inconclusive
Cc1ccc(Cl)cc1N1C(=O)CC(Sc2ncccn2)C1=O (stereo unspecified)	Gal4-VP16 FLuc inconclusive, RORg inh 20µM (no result: NPSR antagonist)
COc1ccccc1-c1nnc(NC(=O)C2=COCCO2)o1	Gal4-VP16 FLuc 2.82µM, RORg inh 2.24µM
Cc1cc(C)n2nc(-c3ccc(Cl)cc3)cc2n1	none (no result: NPSR antagonist)
Nc1nc(Cl)nc2c1ncn2[C@@H]1O[C@H](CO)[C@H](O)C1F (stereo partly specified)	Gal4-VP16 FLuc inconclusive (no result: B2AR arrestin, NPSR antagonist)
COc1ccc(CN(C)CC(=O)NC2CCCc3ccccc32)cc1OC (stereo unspecified)	none
CCOc1ccc(NS(=O)(=O)c2ccc(C(=O)N3CCN(C(C)=O)CC3)cc2)cc1	Gal4-VP16 FLuc 20µM, RORg inh inconclusive (no result: NPSR antagonist)
N#Cc1c(N)n(CCc2ccc(F)cc2)c2nc3ccccc3nc12	none
COc1ccc(Cl)cc1C(=O)NNC(=S)NC(=O)c1cc(-c2ccccc2)nc2ccccc12	Gal4-VP16 FLuc inconclusive
COc1cc(/C=C/C(=O)c2ccccc2O)cc(OC)c1OC	Gal4-VP16 FLuc inconclusive, RORg inh 2µM
CN(C)Cc1ccccc1-c1cc(N(C)C)ncn1	none (no result: B2AR arrestin, NPSR antagonist)
O=C(NC(=S)NC1CCCC1)c1ccccc1	Gal4-VP16 FLuc 10µM, RORg inh 7.1µM (no result: NPSR antagonist)
Cc1ccc(NC(=S)NCCO)c(C)c1	none
CC(C)c1ccc(/C=N/Nc2ccc(C(=O)O)cc2)cc1	Gal4-VP16 FLuc 0.251µM, RORg inh inconclusive
CCOc1c(O)ccc(/C=C2\SC(=S)NC2=O)c1[N+](=O)[O-]	none
COc1ccc(S(=O)(=O)Nc2ccc3c(c2)OCCO3)cc1OC	none (no result: Gal4-VP16 FLuc, RORg inh, NPSR antagonist)
COC(=O)/C=C/c1cccc(N(Cc2ccc(-c3ccc(N(C)C)cc3)cc2)C(=O)C2CCCCC2)c1	none (no result: B2AR arrestin, NPSR antagonist)
Nc1c(-c2ccccn2)cnn1-c1nc(-c2ccc(F)cc2)cs1	RORg inh 5.01µM
C=C(CC[C@@H](C)[C@H]1CCC2[C@]1(C)CC[C@]13C[C@@]14CCC(OC(=O)/C=C/c1ccc(O)c(OC)c1)C(C)(C)[C@@H]4CC[C@@]23C)C(C)C (stereo partly specified)	none (no result: B2AR arrestin, NPSR antagonist)
O=C(Nc1nc2ccccc2[nH]1)c1cccc(Cl)c1	Gal4-VP16 FLuc 4.5µM, RORg inh 4µM (no result: NPSR antagonist)
Fc1ccc(/C=N/NC(=S)NCCc2ccccc2)cc1F	Gal4-VP16 FLuc 8.9µM, RORg inh 7.1µM (no result: NPSR antagonist)
O=C(NC(=S)NC1CCCC1)c1ccccc1Br	Gal4-VP16 FLuc inconclusive, RORg inh 4.5µM
Cc1ccc(NC(=S)Nc2ccc(Cl)c(Cl)c2)c(OC(F)F)c1	Gal4-VP16 FLuc inconclusive, RORg inh inconclusive
COc1ccc(CCNC(=O)/C=C\c2ccccc2)cc1OC	none
CSC(=Nc1ccccc1)C(C#N)c1nc2ccccc2[nH]1 (stereo unspecified)	RORg inh 5.6µM
O=C(COc1ccc2ccccc2c1)Nc1ccc(Br)cc1C(=O)O	Gal4-VP16 FLuc inconclusive, B2AR arrestin inconclusive (no result: NPSR antagonist)
COc1ccc(C(=O)NC(=S)NCCc2ccccc2)cc1	Gal4-VP16 FLuc inconclusive, RORg inh 10µM
CCOC(=O)CC1CCCCN1Cc1nc(-c2ccc(F)c(OC)c2)oc1C (stereo unspecified)	RORg inh 3.5µM
C/C(=N\NC(=O)c1ccc(Cl)cc1)c1ccc2[nH]ccc2c1	none (no result: NPSR antagonist)
c1ccc2c(c1)CC(N1CCN(c3cccc4c3OCCO4)CC1)C2	none (no result: B2AR arrestin)
COc1ccc(/C=N/NC(=S)NCC2CCCO2)cc1 (stereo unspecified)	Gal4-VP16 FLuc 11µM, RORg inh 2.8µM
O=C1C(Cc2c[nH]c3ccccc23)NC(=S)N1C1CCCCC1 (stereo unspecified)	Gal4-VP16 FLuc inconclusive, RORg inh 20µM
Cc1occc1C(=O)N/N=C/c1ccc(Br)s1	Gal4-VP16 FLuc 10µM, RORg inh 6.31µM
O=C(COc1ccc(Cl)cc1)NN=C1CCCCCCC1	RORg inh 8.91µM (no result: NPSR antagonist)
COc1ccccc1Cn1c(=S)[nH]c2ccc(F)cc2c1=O	Gal4-VP16 FLuc 11µM, RORg inh 16µM (no result: NPSR antagonist)
Cc1noc(C)c1C(=O)N1CCC2(CC1)CCN(c1ccncc1)CC2	none (no result: B2AR arrestin, NPSR antagonist)
CCOc1ccc2c(c1)[nH]c(=S)n2C	Gal4-VP16 FLuc inconclusive, RORg inh 8.9µM
CCc1ccc(-c2cc(C(=O)Nn3cnnc3)c3ccccc3n2)cc1	Gal4-VP16 FLuc 0.63µM, RORg inh 0.89µM
CCC(=O)NC1=C(NC(C)c2ccccc2)C(=O)c2ccccc2C1=O (stereo unspecified)	Gal4-VP16 FLuc inconclusive
O=C(N/N=C/c1ccsc1)c1cc(-c2cccs2)nc2ccccc12	Gal4-VP16 FLuc 4.5µM, RORg inh 4µM
CCOc1ccc(N=C2NC(=O)S/C2=C\c2ccc(Cl)cc2)cc1	none
